Drawing on PubChem BioAssay (NCI), this text covers growth for 83 compounds.

Several values for one entry are separate records, joined by “and”; a condition that tells them apart may be missing. Identical values can stand only once. The panel holds about 83,000 compounds, 20% with a hit somewhere; the sample as a whole holds those more often.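 Single-dose data. Exposure time 48 hours. Values below 10 considered active.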 Activity calls are given as the source filed them.

The assay concerns HL-60(TB) leukemia. Briefly: NCI-60 one-dose screen, 48 h (100 = growth as untreated, 0 = no growth, -100 = all killed). The settings on record: 10 µM unless noted.

As for `Cc1ccc(NC(=O)COC(=O)c2ccc(S(=O)(=O)N3CCCCCC3)cc2)cc1`, the growth was 85.9% (inactive).
Consider `Cc1ccccc1C1=N[C@@H](Cc2ccccc2)C(=O)c2c(nc3ccccn23)N1`, for which the growth is 125% (inactive).
In the case of `CCN(CC)CCOc1ccc(C(=C(C)c2ccc(Cl)cc2)c2ccc(OCCN(CC)CC)cc2)cc1` it was -55.5% (active).
With `COc1ccccc1S(=O)(=O)Nc1ccc2c(c1)CN(C)C(=O)N2`, the growth was 21.9% (inactive).
On to `CN(C)c1ccc(/C=C/c2ccnc3ccccc23)cc1N`, for which the growth was 43.5% (inactive).
In the case of `COC(=O)[C@H]1[C@H](OC)[C@@H](OC(=O)/C=C/c2ccncc2)CC2CN3CCc4c([nH]c5cc(OC)ccc45)[C@@H]3C[C@@H]21` (stereo partly drawn), the growth is 28.6% (inactive).
For `COCCNCC(O)Cn1c2ccc(Cl)cc2c2cc(Cl)ccc21` (stereo not drawn), the growth was -42.6% (active).
For the compound `COC(c1ccc2c(c1)OCO2)C(C)Br` (stereo not drawn), the growth was 94.7% (inactive).
For the compound `CC[C@@H](C[C@H](CCO)c1ccccc1)c1cc2ccccc2o1`, the growth is 92.5% (inactive).
For `COc1cc2c(cc1-c1c(C)noc1C)ncc1nc(C3CCOCC3)n([C@H](C)COC(F)F)c12`, the growth is 27.5% (inactive).
For `O=C(/C=C/CN1CCOCC1)Nc1cc2c(Nc3ccc(F)c(Cl)c3F)ncnc2cc1OCCOC(F)F`, the growth was 76.9% (inactive).
In the case of `C[N+](C)(C)c1ncnc2nc[nH]c12`, the growth is 91.8% (inactive).
In the case of `COc1ccc2c(c1)OC1=C(C(=O)OC1)C2c1cc(OC)c2c(c1)OCCO2` (stereo not drawn), the growth was -29.2% (active).
In the case of `CCCCCCCCCCCCCCCCSC(=NCC)NCC` it was -59.1% (active); in that of `O=C1c2cccc3cccc(c23)C(=O)N1CC#Cc1ccc2c3c(cccc13)C(=O)N(CCO)C2=O`, 112% (inactive); in that of `C=C(C)[C@@H]1CC[C@]2(C(=O)N=C=S)CC[C@]3(C)[C@H](CC[C@@H]4[C@@]5(C)CCC(=O)C(C)(C)[C@@H]5CC[C@]43C)[C@@H]12`, -2.27% (active).
`CC1(C)OC(=O)CC1=O`: the growth is 91.5% (inactive).
With `NCCCNc1nc2ccccc2c2c(=O)c3cccc(F)c3sc12`, the growth is 13.9% (inactive).
As to `CN(C)C(C(N)=O)c1ccc(Cl)cc1` (stereo not drawn), the growth was 89.6% (inactive).
As for `O=C(O)CCCN1C(=O)/C(=C/C(Cl)=C/c2ccccc2)SC1=S`, the growth was 7.56% (active).
Regarding `COCC(=O)NC/C=C/c1ccc2ncnc(Nc3ccc(Oc4ccc(C)nc4)c(C)c3)c2c1`, the growth was 22.2% (inactive).
Turning to `CNC(=O)c1cc(Oc2ccc(CC(=O)Nc3cc(C(C)(C)C)cn3C)cc2)ccn1`, the growth is 77.5% (inactive).
On to `COc1ccc(-n2c(-c3ccccc3)c(-c3ccccc3)c3c(SCC(=O)N/N=C/c4ccc(Cl)cc4)ncnc32)cc1`, for which the growth was 103% (inactive).
In the case of `CCCCN(CCCC)CC(C)(C)C(O)c1ccc(OC)c2ccccc12` (stereo not drawn) it was 56.3% (inactive); in that of `Cc1ccc(-c2cc(-c3cccc(Nc4ccnc5cc(Cl)ccc45)c3)nc3nc(N)[nH]c(=O)c23)cc1`, 58% (inactive); in that of `Oc1c(Cl)cc(Cl)cc1C=NCC1CCC(CN=Cc2cc(Cl)cc(Cl)c2O)CC1` (stereo not drawn), 73.9% (inactive).
For `CC(=O)OC[C@]1(C)C=C2C(=O)[C@](C)(O)C3(CC3)C(C)=C2[C@H]1OC(C)=O` the value was 96.4% (inactive); for `COC(=O)C(Sc1ccc(Cl)cc1)C1SC(=S)N(Cc2ccccc2)C1=O` (stereo not drawn), 76.1% (inactive); for `C=CCn1c(SCC(=O)Nc2ccc(C(=O)/C=C/c3cc(OC)c(OC)c(OC)c3)cc2)nnc1-c1ccccc1`, 71.8% (inactive).
As for `CCCCCCCC[C@@H]1N[C@@H](C(=O)OC)Cc2c1[nH]c1ccccc21`, the growth was 99% (inactive).
Regarding `O=[N+]([O-])c1ccc(S(=O)(=O)N2CCN(C3=NS(=O)(=O)c4ccccc4N3c3ccccc3)CC2)cc1`, the growth is 96.7% (inactive).
For the compound `O=C1N(C2CCCCC2)C(=O)N1C1CCCCC1`, the growth was -16.2% (active).
Take `COCCOC(=O)NC(=O)Nc1ccc(/C(=N/O)c2ccc(Cl)cc2)cc1`: the growth is -20.4% (active).
In the case of `O=C(CCN1CCCC1)Nc1ccc2c(NCc3ccc(F)cc3)c3ccccc3nc2c1` it was -47.3% (active).
As to `Cc1ccc(S(=O)(=O)Oc2ccc([N+](=O)[O-])cc2[N+](=O)[O-])cc1`, the growth was 47.9% (inactive).
Regarding `O=C1CSC(=S)N1Cc1cccnc1`, the growth is 13.8% (inactive).
For `COc1cc(N2C(=O)[C@H](O)C2c2ccc(SC)cc2)cc(OC)c1OC` (stereo partly drawn) the value was -41% (active); for `O=C(O)c1[nH]c(=O)[nH]c(=O)c1[N+](=O)[O-]`, 127% (inactive).
In the case of `CC(=Nc1ccccc1)C1=C(O)C(Cc2ccc(O)cc2)NC1=O` (stereo not drawn) it was -51.5% (active); in that of `CC(C)CCC(=O)[C@@H](C)[C@H]1[C@@H](OC2OCC(O)C(O)C2NS(C)(=O)=O)C[C@H]2[C@@H]3CC=C4C[C@@H](O)CC[C@]4(C)[C@H]3CC[C@]12C` (stereo partly drawn), 7.32% (active); in that of `Cn1c2c(c3ccc(Cl)cc31)-n1cccc1C2=O`, 64.9% (inactive).
Turning to `COc1cc([C@@H]2c3cc4c(cc3[C@H](O)[C@H]3COC[C@@H]23)OCO4)cc(OC)c1OC`, the growth is 57.8% (inactive).
As to `COc1cc2nc(Cl)nc(NCCO)c2cc1OC`, the growth is 104% (inactive).
Regarding `CCCCOC(=O)OCc1cc(=O)c(O)co1`, the growth is 95.2% (inactive).
For `CC1=C/C(O)CC(=O)Cc2nc(co2)C(=O)N2CCC=C2C(=O)OC(C(C)C)C(C)/C=C\C(=O)NC/C=C\1` (stereo not drawn) the value was 56.4% (inactive); for `CCN(CC)CCOc1ccc(-c2c(-c3ccccc3)c(=O)oc3ccccc23)cc1`, 107% (inactive).
In the case of `O=[N+]([O-])c1ccc(Oc2cccnc2)c([N+](=O)[O-])c1`, the growth is -10.1% (active).
Consider `Nc1nc(N)c(C=Nc2ccc(Br)cc2)c(Nc2ccc(Br)cc2)n1`, for which the growth is 90% (inactive).
Regarding `C#CCOc1ccc2ncnc(Nc3cccc(CNC(=O)CCl)c3)c2c1`, the growth is 35.2% [8.25 µM] (inactive).
For `COc1ccc2nc3cc(Cl)ccc3c(N)c2c1`, the growth was -71.6% (active).
In the case of `CC1(C)NCCC[C@]2(C)[C@H]3CC[C@@H]4[C@H]5[C@H](C(=O)/C=C/c6ccccn6)CC[C@]5(CO)CC[C@@]4(C)[C@]3(C)CC[C@@H]12` it was -31.8% (active); in that of `O=C(Nc1ccccc1)Nc1cccc(-n2cc(-c3ccncc3)c(-c3ccc(O)c(Cl)c3)n2)c1`, 37.5% (inactive).
For the compound `O=[N+]([O-])c1ccc(N/N=C/c2c(O)ccc3ccccc23)nc1`, the growth is 9.55% (active).
As to `S=C(S)NCCc1c[nH]c2ccccc12`, the growth is 91.4% (inactive).
Turning to `O=C(Nc1cccc(-n2cc(-c3ccncc3)c(-c3ccc(O)c(Cl)c3)n2)c1)Nc1cccc(C(F)(F)F)c1`, the growth is -11.6% (active).
Turning to `Cc1nc2cc(NC(=O)CN3CCN(CCN4C(=O)c5cccc6cccc(c56)C4=O)CC3)ccc2s1`, the growth was 63.9% (inactive).
As for `Cc1ccc(S(=O)(=O)Nc2cccc(Cn3c(=O)[nH]c4ccc(Oc5ncccn5)cc4c3=O)c2)cc1`, the growth was 65.3% (inactive).
As for `COc1cc(-c2nc3ccccc3[nH]2)ccc1OCc1nnc(-c2ccc(CC(C)C)cc2)o1`, the growth is 98.5% (inactive).
In the case of `COc1ccc(-n2sc(=O)n(Cc3ccc(COC(=O)C(C)c4ccc(CC(C)C)cc4)cc3)c2=O)cc1` (stereo not drawn) it was -43.3% (active); in that of `CCC(CC)COC(=O)c1ccc(O)c(O)c1`, 8.36% (active); in that of `Oc1ccc(N=Nc2ccc(Br)cc2)c(O)c1`, -21.8% (active).
`Cc1cc(N(CCCNc2ccnc3cc(Cl)ccc23)Cc2ccc3c(c2)OCO3)nc(N2CCOCC2)n1`: the growth is -69.7% (active).
As for `O=C(CN1CCOCC1)N1CCOCC1`, the growth is 101% (inactive) and 109% (inactive).
For `Cc1ccc(NCSc2ccc(Cl)cc2)cc1` the value was 3% (active) and 22.5% (inactive); for `O=C(/C=C/c1ccccc1)c1ccc(Nc2nc(NCCO)nc(Nc3ccc(Cl)cc3)n2)cc1`, 101% (inactive); for `CSc1nc(N)c(N)c(N)n1`, 77.8% (inactive).
In the case of `CCOC(=O)c1cn2ncnc(Oc3ccc(NC(=O)NCCN4CCOCC4)c(Cl)c3)c2c1C`, the growth was 101% (inactive).
Take `O=C(c1cccc(C(=O)c2ccc3c4c(cccc24)C(=O)N(c2ccccc2)C3=O)c1)c1ccc2c3c(cccc13)C(=O)N(c1ccccc1)C2=O`: the growth is 103% (inactive).
As to `C=C1CCC2C(C)(CO)C(O)CCC2(C)C1CC(NCc1ccccc1)C1=CCOC1=O` (stereo not drawn), the growth was 111% (inactive).
For `Cc1cc(SCc2ccc(Cl)cc2Cl)nc(SCc2ccc(Cl)cc2Cl)n1`, the growth is 95.6% (inactive).
In the case of `COc1ccc(C(=O)c2cc(OC)c(OC)c(OC)c2)cc1/C=C/C(=O)c1ccc(OC)c(OC)c1` it was 19.1% (inactive).
In the case of `CCN(CC)CCn1nc2c3c(cccc3c1=O)-c1ccccc1-2`, the growth was 16.9% (inactive).
Take `COc1ccc(CC(=O)Nc2nn3c(-c4cc(C(F)(F)F)cc(C(F)(F)F)c4)nnc3s2)cc1`: the growth was 52% (inactive).
As to `NN1C(=O)CSC1=S`, the growth is 126% (inactive).
In the case of `COc1ccc(/C=C2\Oc3cc(OCCN4CCC(Cc5ccccc5)CC4)ccc3C2=O)cc1OC` it was 99.7% (inactive); in that of `Cc1ccc2nc(-c3c(N)n[nH]c3CCCO)[nH]c(=O)c2c1`, 108% (inactive).
Regarding `Cc1ccc(C(C)C)cc1C(=O)C[n+]1ccccc1`, the growth is 115% (inactive).
With `COc1ccc2c(c1)c1nc3cc(C)c(C)cc3nc1n2CCN(C)C`, the growth was -26.4% (active).
Turning to `CC(=O)Nc1ccc(O)cc1`, the growth was 88.3% (inactive) and 74.2% (inactive).
In the case of `CC(=O)OCC(=O)[C@@]1(O)CC[C@H]2[C@@H]3CCC4=CC(=O)CC[C@]4(C)[C@@]3(F)[C@@H](O)C[C@@]21C` it was 98.2% (inactive); in that of `N#C/C(=C/c1ccc([N+](=O)[O-])cc1)n1nnc2cc(F)c(F)cc21`, 62.7% (inactive).
For the compound `Cc1c(-c2nc3ccc(F)cc3c(=O)[nH]2)c2ccccc2n1C`, the growth is 4.98% (active).
For `CC(=O)N1N=C(c2ccc(Nc3nc(Nc4ccc(Cl)cc4)nc(Nc4ccc(Cl)cc4)n3)cc2)CC1c1ccco1` (stereo not drawn) the value was 93.6% (inactive).
